According to PubChem BioAssay (NCI):
This is part of a sample that, as a whole, favours compounds with a hit. Of some 83,000 tested, about 20% had one in any assay.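 Compound tested at a single concentration for 48 hours in 96-well plates; a percent growth value below 10 was scored as active.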 The source made the active and inactive calls.

How the values were obtained:
Test in all cases: NCI-60 one-dose screen, 48 h (100 = growth as untreated, 0 = no growth, -100 = all killed)
Details in all cases: 10 µM unless noted
NCI-H23 lung = tested on: NCI-H23 lung
NCI-H322M lung = tested on: NCI-H322M lung
HOP-62 NSCLC = tested on: HOP-62 NSCLC
NCI-H460 lung = tested on: NCI-H460 lung
HOP-92 NSCLC = tested on: HOP-92 NSCLC
NCI-H522 lung = tested on: NCI-H522 lung
A549/ATCC NSCLC = tested on: A549/ATCC NSCLC
786-0 renal = tested on: 786-0 renal
COLO 205 colon = tested on: COLO 205 colon
DU-145 prostate = tested on: DU-145 prostate
MALME-3M melanoma = tested on: MALME-3M melanoma
MDA-MB-231 breast = tested on: MDA-MB-231 breast
RXF 393 renal = tested on: RXF 393 renal
SF-268 CNS = tested on: SF-268 CNS
SF-295 CNS = tested on: SF-295 CNS
SF-539 CNS = tested on: SF-539 CNS
UACC-257 melanoma = tested on: UACC-257 melanoma
M14 melanoma = tested on: M14 melanoma
K-562 leukemia = tested on: K-562 leukemia

Measured: growth

COc1ccc(-c2cc(-c3ccc(Nc4ccnc5cc(Cl)ccc45)cc3)nc(N3CCOCC3)n2)cc1
active: MALME-3M melanoma -39.1% | SF-539 CNS -41.1%
inactive: NCI-H23 lung 68% | NCI-H322M lung 87% | HOP-62 NSCLC 81.6% | NCI-H460 lung 13.3% | HOP-92 NSCLC 67.2% | NCI-H522 lung 48% | A549/ATCC NSCLC 12.3% | 786-0 renal 69.6% | COLO 205 colon 44.7% | DU-145 prostate 21.7% | MDA-MB-231 breast 52.4% | RXF 393 renal 34.9% | SF-268 CNS 72.1% | SF-295 CNS 94.6% | UACC-257 melanoma 79% | M14 melanoma 12.9%

CC(=O)c1nc2ccccc2n1CC(=O)c1cccc(Cl)c1
inactive: NCI-H23 lung 36.6% | NCI-H322M lung 48.2% | HOP-62 NSCLC 55.8% | HOP-92 NSCLC 75.6% | A549/ATCC NSCLC 15.2% | 786-0 renal 35.8% | COLO 205 colon 117% | MALME-3M melanoma 90.6% | MDA-MB-231 breast 28.1% | SF-268 CNS 13.2% | UACC-257 melanoma 36.5% | M14 melanoma 16.6%
active: NCI-H460 lung 4.22% | NCI-H522 lung -16% | DU-145 prostate 5.27% | K-562 leukemia -0.209% | RXF 393 renal 2% | SF-295 CNS 8.35% | SF-539 CNS -31.3%

COc1cccc(-c2nc3sccn3c2-c2ccnc(NCCCNS(=O)(=O)c3cccc(Cl)c3)c2)c1
inactive: NCI-H23 lung 39% | NCI-H322M lung 77.4% | HOP-62 NSCLC 65% | NCI-H460 lung 64.8% | NCI-H522 lung 43.7% | A549/ATCC NSCLC 35.8% | 786-0 renal 63.9% | COLO 205 colon 39.8% | DU-145 prostate 46.4% | K-562 leukemia 22.2% | MALME-3M melanoma 60% | MDA-MB-231 breast 71.9% | RXF 393 renal 71.9% | SF-268 CNS 52.2% | SF-295 CNS 21.2% | SF-539 CNS 86.2% | UACC-257 melanoma 55.2% | M14 melanoma 30.8%

CC1(C)CC[C@]2(C(=O)Nc3ccccn3)CC[C@]3(C)C(=CC[C@@H]4[C@@]5(C)C/C(=C/c6cccnc6)C(=O)C(C)(C)[C@@H]5CC[C@]43C)[C@H]2C1
active: COLO 205 colon 4.76%
inactive: NCI-H23 lung 35.9% | NCI-H322M lung 79.1% | HOP-62 NSCLC 54.7% | NCI-H460 lung 10.6% | HOP-92 NSCLC 57.7% | NCI-H522 lung 30.5% | A549/ATCC NSCLC 27.3% | 786-0 renal 43.2% | DU-145 prostate 53.2% | K-562 leukemia 18.7% | MALME-3M melanoma 48.3% | MDA-MB-231 breast 73.2% | RXF 393 renal 33.3% | SF-268 CNS 53.5% | SF-295 CNS 38.1% | SF-539 CNS 51.6% | UACC-257 melanoma 26.2% | M14 melanoma 35.6%

COC[C@H](C)n1c(C2CCOCC2)nc2cnc3cc(-c4c(C)noc4C)c(OC)cc3c21
inactive: NCI-H23 lung 70.4% | NCI-H322M lung 50.4% | HOP-62 NSCLC 39.8% | NCI-H460 lung 65.2% | HOP-92 NSCLC 37.1% | NCI-H522 lung 34.4% | A549/ATCC NSCLC 45.6% | 786-0 renal 51.6% | COLO 205 colon 28.9% | DU-145 prostate 77.5% | K-562 leukemia 39.1% | MALME-3M melanoma 75.7% | MDA-MB-231 breast 55.4% | RXF 393 renal 67% | SF-268 CNS 76.7% | SF-295 CNS 53.7% | SF-539 CNS 40.7% | UACC-257 melanoma 38.3% | M14 melanoma 42.5%

CC(=O)OCCC/C(=C/c1cc2ccccc2c2ccccc12)[N+](=O)[O-]
active: NCI-H23 lung -76.5% | HOP-62 NSCLC -61.3% | NCI-H460 lung -18.5% | HOP-92 NSCLC -76% | NCI-H522 lung -59.9% | A549/ATCC NSCLC -94.6% | 786-0 renal -89.5% | COLO 205 colon -85.9% | DU-145 prostate -100% | MALME-3M melanoma -71% | MDA-MB-231 breast -54.3% | SF-268 CNS -89.6% | SF-295 CNS 7.66% | SF-539 CNS -100% | M14 melanoma -69.9%
inactive: NCI-H322M lung 58.2%

CCC([N+](=O)[O-])S(=O)(=O)c1ccc(C)cc1 (stereo not drawn)
inactive: NCI-H23 lung 93.2% | HOP-62 NSCLC 84.7% | NCI-H460 lung 104% | HOP-92 NSCLC 87.9% | NCI-H522 lung 89.3% | A549/ATCC NSCLC 96.7% | 786-0 renal 89.4% | COLO 205 colon 115% | DU-145 prostate 160% | K-562 leukemia 115% | MALME-3M melanoma 143% | MDA-MB-231 breast 103% | RXF 393 renal 97.1% | SF-268 CNS 126% | SF-295 CNS 111% | SF-539 CNS 94.5% | UACC-257 melanoma 102% | M14 melanoma 103%

O=Nc1c(O)c(Cl)cc2ccccc12
inactive: NCI-H23 lung 92.3% | NCI-H322M lung 102% | HOP-62 NSCLC 75.1% | NCI-H460 lung 90.3% | HOP-92 NSCLC 112% | NCI-H522 lung 50.1% | A549/ATCC NSCLC 93% | 786-0 renal 105% | COLO 205 colon 70.9% | DU-145 prostate 101% | K-562 leukemia 54.3% | MALME-3M melanoma 90.8% | MDA-MB-231 breast 74.3% | RXF 393 renal 67.4% | SF-268 CNS 82.5% | SF-295 CNS 111% | SF-539 CNS 89.2% | UACC-257 melanoma 75.8% | M14 melanoma 85.7%

C=CC(=O)Nc1cccc(-c2nc(SC)nc(NCc3ccccc3)c2C#N)c1
inactive: NCI-H23 lung 61.1% | NCI-H322M lung 73.8% | HOP-62 NSCLC 73.9% | NCI-H460 lung 84% | HOP-92 NSCLC 48.1% | NCI-H522 lung 31.2% | A549/ATCC NSCLC 53.4% | 786-0 renal 66% | COLO 205 colon 98% | DU-145 prostate 60.8% | K-562 leukemia 60% | MALME-3M melanoma 66.4% | MDA-MB-231 breast 62.4% | RXF 393 renal 21.9% | SF-268 CNS 49% | SF-295 CNS 67.8% | SF-539 CNS 67.7% | UACC-257 melanoma 64.9% | M14 melanoma 71.3%

C=C1c2nc3ccccc3n2C=C(c2cccc(Cl)c2)N1Cc1ccc(OC)cc1
active: NCI-H460 lung 4.58% | NCI-H522 lung -10.9% | K-562 leukemia 0.532% | RXF 393 renal 4.81% | SF-295 CNS 2.35% | SF-539 CNS -15%
inactive: NCI-H23 lung 29.4% | NCI-H322M lung 44.6% | HOP-62 NSCLC 41.2% | HOP-92 NSCLC 77.9% | A549/ATCC NSCLC 14.3% | 786-0 renal 35.5% | COLO 205 colon 95% | DU-145 prostate 15.3% | MALME-3M melanoma 76.8% | MDA-MB-231 breast 36.3% | SF-268 CNS 21.7% | UACC-257 melanoma 34.4% | M14 melanoma 22.3%

O=C1C=CC(=O)N1c1ccc2c(c1)Cc1cc(F)ccc1-2
inactive: NCI-H23 lung 101% | NCI-H322M lung 93% | HOP-62 NSCLC 93.8% | NCI-H460 lung 111% | HOP-92 NSCLC 83.4% | NCI-H522 lung 91.1% | A549/ATCC NSCLC 97.9% | 786-0 renal 112% | COLO 205 colon 94% | DU-145 prostate 112% | MALME-3M melanoma 94.4% | MDA-MB-231 breast 92.3% | RXF 393 renal 92.2% | SF-268 CNS 99.7% | SF-539 CNS 101% | UACC-257 melanoma 64.7% | M14 melanoma 107%

O=C1/C(=C/c2ccc(Cl)cc2)SC(=S)N1CCc1ccc(O)cc1
active: NCI-H522 lung -30%
inactive: NCI-H23 lung 89.7% | NCI-H322M lung 99.3% | HOP-62 NSCLC 99.9% | NCI-H460 lung 99.3% | HOP-92 NSCLC 73.7% | A549/ATCC NSCLC 87% | 786-0 renal 78.6% | COLO 205 colon 110% | DU-145 prostate 50.2% | K-562 leukemia 96.9% | MALME-3M melanoma 81.5% | MDA-MB-231 breast 84% | RXF 393 renal 94.1% | SF-268 CNS 85% | SF-295 CNS 102% | SF-539 CNS 80% | UACC-257 melanoma 99.5% | M14 melanoma 104%

O=C1CC[C@H](c2ccc(O)c3c2C(=O)[C@@H]2O[C@@H]2C3=O)c2cccc(O)c21
active: NCI-H522 lung -29.4% | COLO 205 colon -34.6% | K-562 leukemia 0.986%
inactive: NCI-H23 lung 94.4% | NCI-H322M lung 98% | HOP-62 NSCLC 79% | NCI-H460 lung 97.1% | HOP-92 NSCLC 38.4% | A549/ATCC NSCLC 87.2% | 786-0 renal 44.8% | DU-145 prostate 21.1% | MALME-3M melanoma 86.5% | MDA-MB-231 breast 43.5% | RXF 393 renal 16.9% | SF-268 CNS 84.4% | SF-295 CNS 91.3% | SF-539 CNS 75% | UACC-257 melanoma 38% | M14 melanoma 69.6%

COc1cc(/C=C/c2cc(/C=C/c3ccc(O)c(OC)c3)n(-c3c(Cl)cccc3Cl)c(=O)n2)ccc1O
active: NCI-H522 lung 9.89% | K-562 leukemia 9.21% | RXF 393 renal -11.8% | SF-539 CNS 3.35% | M14 melanoma 7.71%
inactive: NCI-H23 lung 29% | NCI-H322M lung 72.7% | HOP-62 NSCLC 50.6% | NCI-H460 lung 70.8% | HOP-92 NSCLC 78.7% | A549/ATCC NSCLC 44.1% | 786-0 renal 29.7% | COLO 205 colon 71.8% | DU-145 prostate 28.7% | MALME-3M melanoma 58.8% | MDA-MB-231 breast 29% | SF-268 CNS 19.9% | SF-295 CNS 75.4% | UACC-257 melanoma 41.1%

O=C1C=C(O)C(=O)C(CC2=C(O)C(=O)C=C(O)C2=O)=C1O
inactive: NCI-H23 lung 113% | HOP-62 NSCLC 104% | NCI-H460 lung 104% | HOP-92 NSCLC 109% | NCI-H522 lung 92.1% | A549/ATCC NSCLC 92% | COLO 205 colon 115% | DU-145 prostate 110% | K-562 leukemia 106% | MALME-3M melanoma 108% | MDA-MB-231 breast 95.8% | RXF 393 renal 110% | SF-268 CNS 100% | SF-539 CNS 88.5% | UACC-257 melanoma 105% | M14 melanoma 104%

Cc1ccc(NS(=O)(=O)c2ccc(-c3cnc(C4CC4)o3)cc2)cc1C
active: NCI-H522 lung -7.94% | COLO 205 colon -10.1% | K-562 leukemia 9.36% | RXF 393 renal -3.66% | SF-539 CNS -13.6%
inactive: NCI-H23 lung 21.2% | NCI-H322M lung 42.7% | HOP-62 NSCLC 33.7% | NCI-H460 lung 12.3% | HOP-92 NSCLC 29.6% | A549/ATCC NSCLC 27.1% | 786-0 renal 43.4% | DU-145 prostate 14.4% | MALME-3M melanoma 42.6% | MDA-MB-231 breast 40.1% | SF-268 CNS 52% | SF-295 CNS 10.3% | UACC-257 melanoma 49.8% | M14 melanoma 25.6%
